From PubChem BioAssay (EPA / NIEHS)
Several values for one entry are separate records, joined by “and”; a condition that tells them apart may be missing. Equal entries are not always repeated. Activity calls are given as the source filed them. The calls were made as follows: active = hit-call score of the fitted dose curve at least 0.9, where 1 is the maximum; inactive = score below 0.9.

Experiments:
[1] = ATG_ISRE_CIS: Attagene CIS-FACTORIAL HepG2 Assay for human Interferon Regulatory Factor 1 (IRF1) binding to an Interferon-Stimulated Response Element (ISRE) (AID 2282948); details: HepG2 ISRE cis-reporter (Attagene), mRNA transcription readout; actives raise or lower the signal
Method in brief: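 Transfected HepG2 (multiple reporter transcription units, cis elements) dosed 24 h. RNA → oligo(dT) RT → PCR → 6-FAM primer extension → HpaI → CE. DMSO = negative control/baseline.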

[2] = ATG_M_32_CIS: Attagene CIS-FACTORIAL HepG2 Assay for M32 Transcription Factor (Internal Marker) (AID 2282949); details: HepG2 Attagene cis-factorial M32 reporter, mRNA; actives raise or lower the signal;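 also: background control marker of the multiplexed CIS panel rather than a real target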
Method in brief: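 Fluorescent capillary electrophoresis peaks of HpaI-digested, FAM-labelled RT-PCR reporter products give the signal. Source: transiently transfected human liver HepG2 cells, 24 h after chemical dosing; bidirectional fitting against DMSO.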

[3] = ATG_M_06_CIS: Attagene CIS-FACTORIAL HepG2 Assay for M06 Transcription Factor (Internal Marker) (AID 2282950); details: HepG2 Attagene CIS-FACTORIAL M06 internal marker reporter; actives raise or lower the signal
Method in brief: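 Measured 24 h post-dosing in transiently transfected HepG2 cells, this internal-marker endpoint reports reporter mRNA via RT-PCR with fluorescent primer extension and capillary electrophoresis. DMSO served as negative control and baseline for bidirectional fitting.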

[4] = target: Hepatocyte nuclear factor 6 (Homo sapiens) (UniProt Q9UBC0); assay: ATG_HNF6_CIS: Attagene CIS-FACTORIAL HepG2 Assay for human Hepatocyte Nuclear Factor 6 (HNF6) (AID 2282952); details: HepG2 Attagene cis-factorial HNF6 reporter transcription; actives raise or lower the signal
Sequence of Hepatocyte nuclear factor 6 (Homo sapiens) (Q9UBC0 whole entry, looked up): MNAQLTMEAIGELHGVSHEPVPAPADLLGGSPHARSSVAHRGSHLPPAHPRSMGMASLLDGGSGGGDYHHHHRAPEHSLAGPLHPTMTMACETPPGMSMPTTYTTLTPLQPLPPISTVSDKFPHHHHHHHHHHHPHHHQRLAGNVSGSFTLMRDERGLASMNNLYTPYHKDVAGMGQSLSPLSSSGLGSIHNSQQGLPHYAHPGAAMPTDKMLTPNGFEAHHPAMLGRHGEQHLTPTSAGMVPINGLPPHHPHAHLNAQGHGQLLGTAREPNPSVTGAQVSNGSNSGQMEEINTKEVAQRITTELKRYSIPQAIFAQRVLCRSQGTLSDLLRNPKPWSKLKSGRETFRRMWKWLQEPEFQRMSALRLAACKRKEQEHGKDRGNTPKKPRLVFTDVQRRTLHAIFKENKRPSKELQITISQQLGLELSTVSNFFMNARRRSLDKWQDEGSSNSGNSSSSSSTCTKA
Method in brief: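 HepG2 cells transiently transfected with cis-element-driven multiple reporter transcription units, dosed 24 h; reporter mRNA quantified by RT-PCR, FAM primer extension, HpaI digestion and capillary electrophoresis; bidirectional fit versus DMSO baseline.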

[5] = target: Heat shock factor protein 1 (Homo sapiens) (UniProt Q00613); assay: ATG_HSE_CIS: Attagene CIS-FACTORIAL HepG2 Assay for human Heat Shock Transcription Factor 1 (HSE) (AID 2282953); details: HepG2 HSE cis-reporter, Attagene RNA transcription; actives raise or lower the signal
Sequence of Heat shock factor protein 1 (Homo sapiens) (Q00613 whole entry, looked up): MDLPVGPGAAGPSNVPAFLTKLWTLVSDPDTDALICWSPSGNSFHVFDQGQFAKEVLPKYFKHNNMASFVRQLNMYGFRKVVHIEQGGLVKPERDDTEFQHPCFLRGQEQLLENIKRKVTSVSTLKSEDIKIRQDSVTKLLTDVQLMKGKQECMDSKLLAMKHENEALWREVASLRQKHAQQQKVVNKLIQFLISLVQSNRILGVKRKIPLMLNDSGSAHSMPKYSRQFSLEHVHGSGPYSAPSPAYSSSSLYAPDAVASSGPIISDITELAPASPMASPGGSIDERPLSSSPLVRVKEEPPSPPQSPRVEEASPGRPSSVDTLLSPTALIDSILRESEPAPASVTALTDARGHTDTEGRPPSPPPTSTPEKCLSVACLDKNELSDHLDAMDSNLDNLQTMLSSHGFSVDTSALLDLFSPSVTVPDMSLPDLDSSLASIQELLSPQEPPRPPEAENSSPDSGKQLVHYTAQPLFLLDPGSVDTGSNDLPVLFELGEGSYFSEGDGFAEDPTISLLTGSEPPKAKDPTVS
Method in brief: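 Reporter mRNA induction in HepG2 is measured 24 h after dosing, using transiently transfected multiplexed cis-regulated reporter units. Signal comes from capillary electrophoresis of labelled RT-PCR products, with DMSO as negative control.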

[6] = ATG_MRE_CIS: Attagene CIS-FACTORIAL HepG2 Assay for human Metal Responsive Element (MRE) (AID 2282954); details: HepG2 MRE cis-reporter transcription, Attagene multiplex; actives raise or lower the signal
Method in brief: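 HepG2 cells transiently transfected with cis-element-driven reporter units; mRNA measured 24 h after dosing. Reporter transcripts quantified by RT-PCR, FAM labelling, HpaI digestion and capillary electrophoresis; bidirectional fit versus DMSO.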

[7] = target: Paired box protein Pax-6 (Homo sapiens) (UniProt P26367); assay: ATG_Pax6_CIS: Attagene CIS-FACTORIAL HepG2 Assay for human Paired Box 6 (PAX6) (AID 2282956); details: HepG2 CIS-FACTORIAL PAX6 reporter transcription, RNA readout; actives raise or lower the signal
Sequence of Paired box protein Pax-6 (Homo sapiens) (P26367 whole entry, looked up): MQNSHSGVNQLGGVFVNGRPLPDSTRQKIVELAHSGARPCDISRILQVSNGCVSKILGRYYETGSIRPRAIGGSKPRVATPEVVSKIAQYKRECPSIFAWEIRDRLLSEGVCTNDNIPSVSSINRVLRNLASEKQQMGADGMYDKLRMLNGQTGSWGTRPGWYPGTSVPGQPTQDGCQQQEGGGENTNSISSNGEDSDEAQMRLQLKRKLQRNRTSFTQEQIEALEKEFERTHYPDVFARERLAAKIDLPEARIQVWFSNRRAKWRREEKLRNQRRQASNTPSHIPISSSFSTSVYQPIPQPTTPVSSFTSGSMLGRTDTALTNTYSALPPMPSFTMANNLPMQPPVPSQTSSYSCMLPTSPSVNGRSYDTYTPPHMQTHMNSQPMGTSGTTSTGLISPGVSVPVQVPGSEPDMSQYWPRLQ
Method in brief: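 Transient MRTU transfection of HepG2 → compound exposure 24 h → TriZol RNA, oligo(dT) RT → PCR, 6-FAM primer extension, HpaI cut → capillary electrophoresis; activity fitted both directions against DMSO.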

[8] = ATG_PXRE_CIS: Attagene CIS-FACTORIAL HepG2 Assay for human Pregnane X Receptor Element (PXRE) (AID 2282957); details: HepG2 Attagene CIS-FACTORIAL PXRE reporter, mRNA; actives raise or lower the signal
Method in brief: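 HepG2 cells transiently transfected with cis-regulated multiple reporter transcription units; endogenous factor activity measured as reporter mRNA 24 h after dosing. RT-PCR, fluorescent primer extension, HpaI digestion, capillary electrophoresis; bidirectional fit versus DMSO baseline.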

[9] = ATG_PBREM_CIS: Attagene CIS-FACTORIAL HepG2 Assay for human Phenobarbital-responsive Enhancer Module (PBREM) (AID 2282955); details: HepG2 PBREM cis-reporter, Attagene multiplexed transcription; actives raise or lower the signal
Method in brief: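 Fluorescence of labelled reporter cDNA fragments, resolved by capillary electrophoresis, gives mRNA induction in transfected HepG2 cells treated for 24 h; DMSO serves as negative control and baseline.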

[10] = target: Hypoxia-inducible factor 1-alpha (Homo sapiens) (UniProt Q16665); assay: ATG_HIF1a_CIS: Attagene CIS-FACTORIAL HepG2 Assay for human Hypoxia Inducible Factor 1 (HIF1A) (AID 2282951); details: HepG2 Attagene cis-factorial HIF1a reporter transcription; actives raise or lower the signal
Sequence of Hypoxia-inducible factor 1-alpha (Homo sapiens) (Q16665 whole entry, looked up): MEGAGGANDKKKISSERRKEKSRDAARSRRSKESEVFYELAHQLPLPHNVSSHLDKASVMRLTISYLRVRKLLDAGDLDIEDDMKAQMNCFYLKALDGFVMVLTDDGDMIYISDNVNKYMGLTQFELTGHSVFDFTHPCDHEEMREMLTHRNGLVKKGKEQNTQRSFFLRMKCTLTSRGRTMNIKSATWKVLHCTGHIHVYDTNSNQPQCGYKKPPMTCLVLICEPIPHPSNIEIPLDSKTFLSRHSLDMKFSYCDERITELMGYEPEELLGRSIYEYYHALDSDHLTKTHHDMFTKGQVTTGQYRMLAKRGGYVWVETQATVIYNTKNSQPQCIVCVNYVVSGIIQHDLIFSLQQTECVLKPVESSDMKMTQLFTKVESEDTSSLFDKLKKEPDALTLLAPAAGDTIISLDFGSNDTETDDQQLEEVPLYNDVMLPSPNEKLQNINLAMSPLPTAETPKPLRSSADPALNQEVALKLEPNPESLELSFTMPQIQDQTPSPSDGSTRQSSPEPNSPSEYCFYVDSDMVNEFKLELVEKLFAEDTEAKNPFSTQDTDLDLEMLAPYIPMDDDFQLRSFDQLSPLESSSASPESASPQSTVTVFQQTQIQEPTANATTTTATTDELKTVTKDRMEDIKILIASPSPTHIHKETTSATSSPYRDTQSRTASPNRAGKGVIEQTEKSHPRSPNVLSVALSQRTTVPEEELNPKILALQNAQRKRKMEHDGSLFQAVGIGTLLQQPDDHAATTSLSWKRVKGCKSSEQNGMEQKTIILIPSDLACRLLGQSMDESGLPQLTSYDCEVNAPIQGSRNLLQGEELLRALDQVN
Method in brief: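 Measures endogenous transcription-factor activity through cis-regulated reporter mRNA in HepG2. Cells dosed 24 h; transcripts quantified by RT-PCR with 6-FAM-labelled products separated by capillary electrophoresis; DMSO serves as negative control.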

Measured: AC50

C[C@]12CC[C@@H](O)C[C@@H]1CC[C@@H]1[C@@H]2CC[C@]2(C)C(=O)CC[C@@H]12
active: [8] 6.91 µM
not listed: [9] | [10]
inactive: all other assays above

O=C/C(Cl)=C(/Cl)C(=O)O
inactive: [2] | [3] | [9]
active: [1] 100 µM | [4] 136 µM | [5] 151 µM | [6] 136 µM | [7] 132 µM | [8] 167 µM

ClCCCCl
not listed: [6] | [10]
inactive: all other assays above

O=NN1CCOCC1
active: [8] 69.6 µM
not listed: [9] | [10]
inactive: all other assays above

Cc1cc(Cl)ccc1OC(C)C(=O)O (stereo not given)
not listed: [8] | [10]
inactive: all other assays above

C[C@@H]1O[C@@H](O[C@H]2C[C@@H](O)[C@]3(CO)[C@H]4[C@H](O)C[C@]5(C)[C@@H](C6=CC(=O)OC6)CC[C@]5(O)[C@@H]4CC[C@]3(O)C2)[C@H](O)[C@H](O)[C@H]1O
active: [1] 0.279 µM | [4] 0.0716 µM | [5] 0.0716 µM | [8] 0.137 µM
not listed: [10]
inactive: all other assays above

N#CCC#N
not listed: [10]
inactive: all other assays above

N#Cc1ccc(Cl)cc1
active: [8] 54.6 µM
not listed: [5] | [10]
inactive: all other assays above

O=C1C[C@@H]2OCC=C3CN4CC[C@]56c7ccccc7N1[C@H]5[C@H]2[C@H]3C[C@H]46
active: [8] 44.6 µM and 10.9 µM
not listed: [10]
inactive: all other assays above

CNC(=O)CSP(=O)(OC)OC
not listed: [3] | [10]
inactive: all other assays above

O=c1nc(O)n(Cl)c(=O)n1Cl
not listed: [3] | [6] | [9]
inactive: all other assays above

N#Cc1ccncc1
inactive: [1] | [2] | [10] | [4] | [5] | [7]

OC(c1ccc(Cl)cc1)(c1ccc(Cl)cc1)c1cccnc1
active: [8] 1.89 µM
not listed: [3] | [6]
inactive: all other assays above
